# Data taken from PubChem BioAssay (Tox21).
# “And” between values parts separate entries of the source, which are not always exact repeats. Identical values can stand only once. Unmarked numbers belong to inactive results. A call without a number means that no potency is given here. The source made the active and inactive calls. Unless noted, the call rests on the fitted dose curve; in most records, active means well fitted curve in the direction sought with a large enough effect in the repeat runs; inconclusive means weak or mixed curves; inactive means no such curve, though single readings can be large; an effect the other way counts as inactive or inconclusive.
# Legend:
# [1] = qHTS assay to identify small molecule antagonists of the thyroid receptor (TR) signaling pathway (AID 743065); further: nearly all actives have a fitted effect of over 55% in size; further: potency means the concentration at half of the fitted maximal effect; on activity, negative = inhibition: series mostly up to about 70 µM
# In short: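 Antagonism measured as loss of luciferase signal in GH3 cells stably carrying a TRE-luciferase reporter, co-treated with compound and T3 (1 nM final) for 23.5 h at 37 C. Viability was read in the same well by CellTiter-Fluor.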
# [2] = tested on: thyroid hormone receptor (rat, GH3 cells); assay: qHTS assay to identify small molecule agonists of the thyroid receptor (TR) signaling pathway (AID 743066; calls by dose curve)
# [3] = qHTS assay to identify small molecule antagonists of the estrogen receptor alpha (ER-alpha) signaling pathway - cell viability counter screen (AID 743074; calls by dose curve;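 further: HEK293 cells carrying ER-alpha-UAS-bla reporter stimulated with 17beta-estradiol; nearly all actives have a fitted effect of over 45% in size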; further: potency means the concentration at half of the fitted maximal effect)
# [4] = qHTS assay to identify small molecule antagonists of the estrogen receptor alpha (ER-alpha) signaling pathway using the BG1 cell line - cell viability counter screen (AID 743081);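 further: compound given together with 17beta-estradiol as the ER stimulus; nearly all actives have a fitted effect of over 45% in size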; further: potency means the concentration at half of the fitted maximal effect; on activity change, negative = cytotoxicity: series mostly up to about 70 µM
# Aromatase (Homo sapiens) = Aromatase (Homo sapiens) (UniProt P11511); assay: qHTS assay to identify aromatase inhibitors (AID 743083); further: nearly all actives have a fitted effect of over 55% in size; further: potency means the concentration at half of the fitted maximal effect; on activity, negative = inhibition: series mostly up to about 70 µM
# [5] = qHTS assay to identify aromatase inhibitors - cell viability counter screen (AID 743084);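 further: cells stimulated with testosterone during compound exposure; nearly all actives have a fitted effect of over 55% in size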; further: potency means the concentration at half of the fitted maximal effect
# [6] = target: Estrogen receptor (Homo sapiens) (UniProt P03372); assay: qHTS assay to identify small molecule agonists of the estrogen receptor alpha (ER-alpha) signaling pathway (AID 743075; calls by dose curve;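 further: HEK293 GripTite cells with ER-alpha and UAS-driven beta-lactamase reporter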; further: potency means the concentration at half of the fitted maximal effect)
# [7] = target: Estrogen receptor (Homo sapiens) (UniProt P03372); assay: qHTS assay to identify small molecule agonists of the estrogen receptor alpha (ER-alpha) signaling pathway using the BG1 cell line (AID 743079); further: nearly all actives have a fitted effect of over 20% in size; further: potency means the concentration at half of the fitted maximal effect
# [8] = target: Estrogen receptor (Homo sapiens) (UniProt P03372); assay: qHTS assay to identify small molecule antagonists of the estrogen receptor alpha (ER-alpha) signaling pathway (AID 743069; active means well fitted curve in the direction sought with a large enough effect in the signal ratio in the repeat runs, not every such curve was filed as active; inconclusive means weak or mixed curves, or effect the other way; inactive means no such curve, though single readings can be large or run the other way; the % refers to the signal ratio)
# In short: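 Antagonist mode: compounds in DMSO were co-added with 17beta-estradiol to ER-alpha-bla HEK293 cells (2% charcoal-stripped serum) and left 18 h at 37C. Reporter inhibition was measured as FRET fluorescence after 2 h LiveBLAzer substrate at room temperature.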
# [9] = qHTS assay to identify small molecule antagonists of the estrogen receptor alpha (ER-alpha) signaling pathway using the BG1 cell line (AID 743080; calls by dose curve;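 further: BG1 cells stimulated with 17beta-estradiol alongside compound; series mostly up to about 70 µM; nearly all actives have a fitted effect of over 25% in size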)
# In short: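 Readout is ONE-Glo luminescence, taken 30 min at room temperature after reagent addition, preceded by a CellTiter-Fluor viability read; BG1-Luc-4E2 cells had received compound and 17beta-estradiol for 21.5 h at 37 C.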
# Chain of Aromatase (Homo sapiens) (P11511 whole entry, looked up): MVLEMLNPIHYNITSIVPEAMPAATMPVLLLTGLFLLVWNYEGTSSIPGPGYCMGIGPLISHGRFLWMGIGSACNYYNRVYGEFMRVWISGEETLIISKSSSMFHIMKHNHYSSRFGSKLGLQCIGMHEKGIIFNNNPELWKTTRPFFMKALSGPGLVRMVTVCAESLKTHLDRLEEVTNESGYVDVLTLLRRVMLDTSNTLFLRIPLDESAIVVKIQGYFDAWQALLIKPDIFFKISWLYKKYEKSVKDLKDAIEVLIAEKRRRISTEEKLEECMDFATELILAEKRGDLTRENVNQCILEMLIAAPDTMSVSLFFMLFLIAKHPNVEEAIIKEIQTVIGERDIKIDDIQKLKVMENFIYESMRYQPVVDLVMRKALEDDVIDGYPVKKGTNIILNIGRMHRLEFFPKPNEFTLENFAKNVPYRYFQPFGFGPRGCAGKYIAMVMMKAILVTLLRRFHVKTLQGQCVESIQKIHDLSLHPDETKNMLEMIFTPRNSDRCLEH
# Chain of Estrogen receptor (Homo sapiens) (P03372 whole entry, looked up): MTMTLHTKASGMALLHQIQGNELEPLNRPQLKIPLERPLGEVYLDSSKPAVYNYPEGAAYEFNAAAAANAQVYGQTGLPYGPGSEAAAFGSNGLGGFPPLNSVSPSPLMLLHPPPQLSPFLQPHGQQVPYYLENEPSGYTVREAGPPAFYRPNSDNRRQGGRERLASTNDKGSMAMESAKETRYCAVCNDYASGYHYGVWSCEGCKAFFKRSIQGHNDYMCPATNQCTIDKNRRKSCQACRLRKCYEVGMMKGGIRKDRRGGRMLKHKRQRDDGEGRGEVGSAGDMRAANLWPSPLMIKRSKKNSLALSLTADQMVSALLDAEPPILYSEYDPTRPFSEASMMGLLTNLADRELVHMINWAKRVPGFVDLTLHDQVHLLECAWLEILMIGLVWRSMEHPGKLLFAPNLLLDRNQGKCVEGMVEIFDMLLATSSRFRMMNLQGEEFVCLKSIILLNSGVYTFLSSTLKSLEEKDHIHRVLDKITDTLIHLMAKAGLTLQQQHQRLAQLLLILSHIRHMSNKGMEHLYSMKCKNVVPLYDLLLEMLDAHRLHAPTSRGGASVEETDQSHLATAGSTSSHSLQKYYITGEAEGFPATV
structure (smiles),measurement,setting,value
CC(C)O.CC(C)O.CCOC(=O)/C=C(\C)O.CCOC(=O)/C=C(\C)O.[Ti],Potency,[1],inactive
same,Potency,[2],inactive
same,Potency,[3],inactive
same,Potency,[4],inactive
O=[N+]([O-])c1cccc(S(=O)(=O)O)c1,Potency,[1],inactive
same,Potency,[2],inactive
same,Potency,[3],inactive
same,Potency,[4],inactive
same,Potency,Aromatase (Homo sapiens),inactive
same,Potency,[5],inactive
CC(C)(O)c1ccc(CNC(=O)c2cccnc2Oc2ccc(F)cc2)cc1,Potency,[1],inactive
same,Potency,[2],inactive
same,Potency,[3],inactive
same,Potency,[4],inactive
CCCCO,Potency,[1],inactive
same,Potency,[2],inactive
same,Potency,[3],inactive
same,Potency,[4],inactive
same,Potency,Aromatase (Homo sapiens),inactive
same,Potency,[5],inactive
CCn1cc(C(=O)O)c(=O)c2cnc(N3CCNCC3)nc21,Potency,[1],inactive
same,Potency,[2],inactive
same,Potency,[3],inactive
same,Potency,[4],inactive
same,Potency,Aromatase (Homo sapiens),inactive
same,Potency,[5],inactive
CC(COCCO)OCCO (configuration not stated),Potency,[1],inactive
same,Potency,[2],inactive
same,Potency,[3],inactive
same,Potency,[4],inactive
same,Potency,Aromatase (Homo sapiens),inactive
same,Potency,[5],inactive
CC/C=C\CCOC(=O)CC,Potency,[1],inactive
same,Potency,[2],inactive
same,Potency,[3],inactive
same,Potency,[4],inactive
same,Potency,Aromatase (Homo sapiens),inactive
same,Potency,[5],inactive
CCC(C)(C)CC,Potency,[1],inactive
same,Potency,[2],inactive
same,Potency,[3],inactive
same,Potency,[4],inactive
CCCCCCCC/C=C\CCCCCCCC(=O)OCC,Potency,[1],inactive
same,Potency,[2],inactive
same,Potency,[3],inactive
same,Potency,[4],inactive
same,Potency,Aromatase (Homo sapiens),inactive
same,Potency,[5],inactive
Nc1cc(C(=O)O)c(O)c(S(=O)(=O)O)c1,Potency,[1],inactive
same,Potency,[2],inactive
same,Potency,[3],inactive
same,Potency,[4],inactive
same,Potency,Aromatase (Homo sapiens),inactive
O=C(O)c1ccccc1Cl,Potency,[1],inactive
same,Potency,[2],inactive
same,Potency,[3],inactive
same,Potency,[4],inactive
same,Potency,Aromatase (Homo sapiens),inactive
same,Potency,[5],inactive
CCCCCCc1ccc(-c2ccc(C#N)cc2)cc1,Potency,[1],inactive
same,Potency,[2],inactive
same,Potency,[3],inactive
same,Potency,[4],inactive
C=CC(=O)OCCOc1ccccc1,Potency,[1],54.4 µM (active)
same,Potency,[2],inactive
same,Potency,[3],inactive
same,Potency,[4],inactive
same,Potency,Aromatase (Homo sapiens),inactive
same,Potency,[5],inactive
CCCCCCCCCc1ccc(OCCOCCO)cc1,Potency,[1],18.8 µM (active)
same,Potency,[2],inactive
same,Potency,[3],15.1 µM (active) and 16.3 µM (active)
same,Potency,[4],15 µM (active)
same,Potency,Aromatase (Homo sapiens),22.8 µM (active)
same,Potency,[5],21.1 µM (active) and 22.8 µM (active)
C[C@H]1C[C@H]2[C@@H]3CCC4=CC(=O)C=C[C@]4(C)[C@@]3(Cl)[C@@H](O)C[C@]2(C)[C@@]1(O)C(=O)CO,Potency,[1],inactive
same,Potency,[2],inactive
same,Potency,[3],inactive
same,Potency,[6],inactive
same,Potency,[7],inactive
same,Potency,[4],inactive
same,Potency,Aromatase (Homo sapiens),inactive
same,Potency,[5],inactive
CC(=O)NO,Potency,[1],inactive
same,Potency,[2],inactive
same,Potency,[3],inactive
same,Potency,[4],inactive
same,Potency,Aromatase (Homo sapiens),inactive
same,Potency,[5],inactive
CN(C)CCN(Cc1ccc(Cl)cc1)c1ccccn1,Potency,[1],10.1 µM (active)
same,Potency,[2],inactive
same,Potency,[3],inactive
same,Potency,[4],inactive
same,Potency,Aromatase (Homo sapiens),inactive
same,Potency,[5],inactive
COc1cc2nc(N3CCN(C(=O)C4COc5ccccc5O4)CC3)nc(N)c2cc1OC (configuration not stated),Potency,[1],29.8 µM (active)
same,Potency,[2],inactive
same,Potency,[3],inactive
same,Potency,[4],inactive
CC1(c2ccccc2)OC(C(=O)O)=CC1=O (configuration not stated),Potency,[1],inactive
same,Potency,[2],inactive
same,Potency,[3],inactive
same,Potency,[4],inactive
same,Potency,Aromatase (Homo sapiens),inactive
same,Potency,[5],inactive
CC(C)(COC(=O)c1ccccc1)COC(=O)c1ccccc1,Potency,[1],inactive
same,Potency,[2],inactive
same,Potency,[3],inactive
same,Potency,[4],inactive
same,Potency,Aromatase (Homo sapiens),inactive
same,Potency,[5],inactive
CC1=CCCC(C)(C)C12CCC(C)O2 (configuration not stated),Potency,[1],inactive
same,Potency,[2],inactive
same,Potency,[3],inactive
same,Potency,[4],inactive
COc1ccc(-c2nc3ccc(C4=NNC(=O)CC4C)cc3[nH]2)cc1 (configuration not stated),Potency,[1],23.7 µM (active)
same,Potency,[2],inactive
same,Potency,[3],inactive
same,Potency,[4],inactive
same,Potency,Aromatase (Homo sapiens),inactive
same,Potency,[5],inactive
CN(C)c1ccc(C(c2ccccc2)c2ccc(N(C)C)cc2)cc1,Potency,[1],24.3 µM (active)
same,Potency,[2],inactive
same,Potency,[3],inactive
same,Potency,[4],inactive
same,Potency,Aromatase (Homo sapiens),inactive
same,Potency,[5],inactive
C/C=C/C=C/CO,Potency,[1],inactive
same,Potency,[2],inactive
same,Potency,[3],inactive
same,Potency,[4],inactive
same,Potency,Aromatase (Homo sapiens),inactive
same,Potency,[5],inactive
CCCCOC(=O)CCCCCCCC(=O)OCCCC,Potency,[1],inactive
same,Potency,[2],inactive
same,Potency,[3],inactive
same,Potency,[4],inactive
same,Potency,Aromatase (Homo sapiens),inactive
same,Potency,[5],inactive
CCCCc1ncc(/C=C(\Cc2cccs2)C(=O)O)n1Cc1ccc(C(=O)O)cc1,Potency,[1],inactive
same,Potency,[2],inactive
same,Potency,[3],inactive
same,Potency,[4],inactive
same,Potency,Aromatase (Homo sapiens),inactive
same,Potency,[5],inactive
COc1ccc(C)cc1[N+](=O)[O-],Potency,[1],inactive
same,Potency,[2],inactive
same,Potency,[3],inactive
same,Potency,[4],inactive
same,Potency,Aromatase (Homo sapiens),inactive
same,Potency,[5],inactive
O=C(O)C(S)C(S)C(=O)O (configuration not stated),Potency,[1],11.9 µM (active)
same,Potency,[2],inactive
same,Potency,[3],inactive
same,Potency,[4],inactive
same,Potency,Aromatase (Homo sapiens),inactive
same,Potency,[5],inactive
O=C(NCCO[N+](=O)[O-])c1cccnc1,Potency,[1],inactive
same,Potency,[2],inactive
same,Potency,[3],inactive
same,Potency,[4],inactive
same,Potency,Aromatase (Homo sapiens),inactive
same,Potency,[5],inactive
CCC(Cl)CCC(Cl)C(Cl)CC(Cl)C(Cl)C(Cl)CCl (configuration not stated),Potency,[1],inactive
same,Potency,[2],inactive
same,Potency,[3],inactive
same,Potency,[4],inactive
same,Potency,Aromatase (Homo sapiens),inactive
same,Potency,[5],inactive
COc1ccc(C(=O)Nc2nc3ccccc3c(NCc3ccccc3)c2C#N)cc1,Potency,[1],inactive
same,Potency,[2],inactive
same,Potency,[3],inactive
same,Potency,[6],inactive
same,Potency,[4],inactive
CCCCC,Potency,[1],inactive
same,Potency,[2],inactive
same,Potency,[3],inactive
same,Potency,[4],inactive
Nc1ccc(S(=O)(=O)Nc2ccccc2)cc1,Potency,[1],inactive
same,Potency,[2],inactive
same,Potency,[3],inactive
same,Potency,[4],inactive
same,Potency,Aromatase (Homo sapiens),inactive
same,Potency,[5],inactive
CCOC(=O)C(F)(F)F,Potency,[1],inactive
same,Potency,[2],inactive
same,Potency,[3],inactive
same,Potency,[4],inactive
same,Potency,Aromatase (Homo sapiens),inactive
same,Potency,[5],inactive
COC(C)(C)CCO,Potency,[1],inactive
same,Potency,[2],inactive
same,Potency,[3],inactive
same,Potency,[4],inactive
same,Potency,Aromatase (Homo sapiens),inactive
same,Potency,[5],inactive
Clc1ccc(Cn2c(CN3CCCC3)nc3ccccc32)cc1,Potency,[1],11.4 µM (active)
same,Potency,[2],inactive
same,Potency,[3],inactive
same,Potency,[4],inactive
same,Potency,Aromatase (Homo sapiens),inactive
same,Potency,[5],inactive
O=C(O)c1nc(Cl)c(Cl)c(Cl)c1Cl,Potency,[1],inactive
same,Potency,[2],inactive
same,Potency,[3],inactive
same,Potency,[4],inactive
Nc1ccccc1S(=O)(=O)c1ccccc1,Potency,[1],inactive
same,Potency,[2],inactive
same,Potency,[3],inactive
same,Potency,[4],inactive
CC(C)C[C@H]1C(=O)N2CCC[C@H]2[C@]2(O)O[C@](NC(=O)[C@@H]3C=C4c5cccc6[nH]c(Br)c(c56)C[C@H]4N(C)C3)(C(C)C)C(=O)N12,Potency,[1],13.3 µM (active) and 16.4 µM (active)
same,Potency,[2],inactive
same,Potency,[3],inactive
same,Potency,[4],inactive
same,Potency,[5],inactive
CC(C)(CO)[N+](=O)[O-],Potency,[1],inactive
same,Potency,[2],inactive
same,Potency,[4],inactive
same,Potency,Aromatase (Homo sapiens),inactive
same,Potency,[5],inactive
CCCCCCCCO[C@@H]1O[C@H](CO)[C@@H](O)[C@H](O)[C@H]1O,Potency,[2],inactive
same,Potency,[8],inactive
same,Potency,[3],inactive
same,Potency,[6],inactive
same,Potency,[7],inactive
same,Potency,[9],inactive
same,Potency,[4],inactive
same,Potency,Aromatase (Homo sapiens),inactive
same,Potency,[5],inactive
CCCNCC(O)COc1ccccc1C(=O)CCc1ccccc1 (configuration not stated),Potency,[1],23.7 µM (active)
same,Potency,[3],inactive
same,Potency,[4],inactive
same,Potency,[5],inactive
O=C(O)CNCC(=O)O,activation,[2],-1.57% [at 8.08 µM]
same,"activity, negative = inhibition",[8],-6.23% [at 6.71 µM]
same,"activity, negative = cytotoxicity",[3],-3.67% [at 6.72 µM]
same,activation,[6],-4.82% [at 6.71 µM]
same,activation,[7],2.44% [at 8.47 µM]
same,"activity change, negative = inhibition",[9],0.887% [at 8.47 µM]
same,"activity change, negative = cytotoxicity",[4],-9.74% [at 8.47 µM]
same,"activity, negative = inhibition",Aromatase (Homo sapiens),14.5% [at 8.47 µM]
same,"activity change, negative = cytotoxicity",[5],-0.604% [at 8.47 µM]
CNCCCN1c2ccccc2CCc2ccccc21,Potency,[1],12.7 µM (active)
same,Potency,[8],inactive
same,Potency,[3],inactive
same,Potency,[6],inactive
same,Potency,[7],inactive
same,Potency,[9],inactive
same,Potency,[4],inactive
same,Potency,Aromatase (Homo sapiens),inactive
same,Potency,[5],inactive
CCN(CC)CCNc1ccc(CNC=O)c2sc3ccc(OC)cc3c(=O)c12,Potency,[1],24.3 µM (active)
same,Potency,[3],inactive
same,Potency,[6],4.36 µM [inconclusive] (active)
same,Potency,[7],2.73 µM (active)
same,Potency,[4],4.86 µM (active)
same,Potency,Aromatase (Homo sapiens),38.6 µM (active)
same,Potency,[5],48.6 µM (active)
O=[N+]([O-])c1ccc(NCCO)c(OCCO)c1,Potency,[1],inactive
same,Potency,[2],inactive
same,Potency,[4],68.7 µM (active)
same,Potency,Aromatase (Homo sapiens),17.2 µM (active)
